Shown are actives, neighbours in structure and some others; about 19% of the full set was active somewhere.
IL1B secr inh = inhibitors of inflammasome signaling (IL-1 beta secretion); THP-1 LPS/ATP IL-1B secretion, AlphaLISA, 16 h; hits give low values; activity change, % at 57.5 µM; 360,000 compounds, 4.7% hits; in the data active = activity change below about -50%; inconclusive = mostly about -30% to -49%
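THP-1 cells pretreated 1 hr with compounds (up to 57.5 uM final), then stimulated with LPS (250 ng/mL final) plus ATP (1.25 mM final); secreted IL-1B measured by AlphaLISA after 16 hr, decreased signal indicating inhibition.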
HT1080NT lethal = kills 2HG-producing HT-1080-NT fibrosarcoma cells; HT-1080-NT fibrosarcoma viability, CellTiter-Glo ATP luminescence, 48 h; Potency, µM (top dose mostly 46.1 µM), for inactives: top-dose activity, negative = less viability, actives largely listed as cytotoxic; 360,000 compounds, 1.6% hits; AID 686970;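 also: NT is the 2HG producing partner of a matched IDH1 knockdown line; potency is read from the fitted curve at half-maximal effect; 0% = DMSO-treated cells and -100% = media-only wells without cells; nearly all actives have a fitted effect of over 55% in size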
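Fibrosarcoma NT cells, 750 per well in 5% FBS RPMI, were exposed to compound for 48 hours. Viability: CellTiter-Glo luminescence.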
DT40 TDP1 no CPT = qHTS for Inhibitors of human tyrosyl-DNA phosphodiesterase 1 (TDP1): qHTS in cells in absence of CPT; DT40 Tdp1-/- hTDP1 cells, no CPT, ATP luminescence, 48 h; Potency, µM (highest dose often 46.2 µM), inactives show at the highest dose activity change, negative = growth inhibition, actives largely listed as inhibitors; 420,000 compounds, 15% hits; AID 686978, 2013; also: potency is read from the fitted curve at half-maximal effect; nearly all actives have a fitted effect of over 55% in size
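DT40 Tdp1-/-;hTDP1 cells, no CPT (DMSO vehicle only), 400 cells/well; compounds pin-transferred; ≥48 hr, 37 °C; CellTiter-Glo 30 min RT dark, luminescence read.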
HT1080 IDH1KD tx = kills HT-1080 cells with IDH1 knockdown; Potency, µM (doses to about 46.1 µM), without a hit: at the top dose activity, negative = toxicity, actives largely listed as cytotoxic; HT-1080 IDH1 knockdown viability, ATP luminescence, 48 h; 360,000 compounds, 2% hits;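 also: potency is read from the fitted curve at half-maximal effect; 0% = DMSO wells and -100% = cell-free medium wells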
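Viability of IDH1-knockdown HT-1080 fibrosarcoma cells was assessed by CellTiter-Glo after 48 h at 37 °C with titrated compound; concentration-effect curves were classified by fit quality and response size.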
DT40 TDP1 CPT = growth inhibition of DT40 Tdp1-/-;hTDP1 cells with camptothecin (screen for TDP1 inhibitors). chicken DT40 Tdp1-/-;hTDP1 cells + 20 nM CPT, ATP luminescence, 48 h. Potency, µM (top dose mostly 46.2 µM), without a hit: top-dose activity change, negative = growth inhibition, most hits filed as inhibitors. 420,000 compounds, 12% hits; also: potency is read from the fitted curve at half-maximal effect; nearly all actives have a fitted effect of over 55% in size
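Chicken DT40 Tdp1-/- cells stably complemented with human TDP1 were seeded at 400 cells/well in medium containing 20 nM camptothecin, exposed to pin-transferred compounds, and grown at 37 °C for at least 48 hr. Viability was read as ATP luminescence.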
* = called active by the depositor. Unless noted, calls follow the shape of the dose curve; as a rule, active = well fitted curve in the direction sought with a large enough effect; inconclusive = small, poorly fitted or top-dose-only effect, or another doubt; inactive = no such curve, though single readings can be large; an effect the other way counts as inactive or inconclusive. Unless noted, % is scaled to controls: 0 for no effect and ±100 for the full control effect.

Screening CCCCCCSc1ccc(-c2nc3cnccn3c2NCCCC)cc1 returned IL1B secr inh 0, HT1080NT lethal 4%, DT40 TDP1 no CPT 21µM*, HT1080 IDH1KD tx 1% and DT40 TDP1 CPT inconclusive.
`CN(C(=O)CSc1nc2ccc(NC(=O)COc3ccc(F)cc3)cc2s1)c1ccccc1` gave DT40 TDP1 no CPT 4.6µM* and DT40 TDP1 CPT 5.8µM*.
Screening Cc1nccc2oc(=O)c(NC(=O)c3ccc(Cl)cc3)cc12 returned IL1B secr inh -21, HT1080NT lethal 10%, DT40 TDP1 no CPT -7%, HT1080 IDH1KD tx 7% and DT40 TDP1 CPT -4%.
Cc1ccc(N2CCN(S(=O)(=O)c3ccc(Cl)s3)CC2C)cc1 (stereo not given) was read as IL1B secr inh -25, HT1080NT lethal 0%, DT40 TDP1 no CPT inconclusive, HT1080 IDH1KD tx 15% and DT40 TDP1 CPT 1%.
C[C@@H]1[C@H](c2ccccc2)OCCS(=O)(=O)N1Cc1ccccc1 was read as DT40 TDP1 no CPT -7% and DT40 TDP1 CPT -7%.
CCc1ccc(NC(=O)C2CCN(S(=O)(=O)c3ccc4[nH]c(=O)ccc4c3)CC2)cc1 was read as IL1B secr inh -9, HT1080NT lethal -6%, DT40 TDP1 no CPT -12%, HT1080 IDH1KD tx -14% and DT40 TDP1 CPT -20%.
`Cc1cc(C)nc(SCC(=O)Nc2sc3c(c2C#N)CCC(C)C3)n1` (stereo not given) gave IL1B secr inh 40, HT1080NT lethal -3%, DT40 TDP1 no CPT 15µM*, HT1080 IDH1KD tx -14% and DT40 TDP1 CPT 21µM*.
For CCN(CC)S(=O)(=O)c1ccc(C)c(NC(=S)Nc2cccc(S(=O)(=O)N3CCCCCC3)c2)c1 the results were IL1B secr inh inconclusive, HT1080NT lethal -1%, DT40 TDP1 no CPT 23µM*, HT1080 IDH1KD tx inconclusive and DT40 TDP1 CPT inconclusive.
`O=C(O)c1cc(N/N=C/C=C/c2ccccc2[N+](=O)[O-])ccc1Cl` gave IL1B secr inh 8, HT1080NT lethal -18%, DT40 TDP1 no CPT -10%, HT1080 IDH1KD tx -21% and DT40 TDP1 CPT -22%.
For COc1cccc2[nH]c3c(N4CCC5(CC4)OCCO5)ncnc3c12 the results were IL1B secr inh -3, HT1080NT lethal 2%, DT40 TDP1 no CPT 23µM*, HT1080 IDH1KD tx -2% and DT40 TDP1 CPT inconclusive.
For CN(CC(=O)Nc1cccc(F)c1)C(=O)c1ccc(COc2ccccc2)cc1 the results were IL1B secr inh inconclusive, HT1080NT lethal 26µM*, DT40 TDP1 no CPT inconclusive, HT1080 IDH1KD tx -21% and DT40 TDP1 CPT inconclusive.
`COCCCN(C(=O)c1ccccc1)c1nc(-c2ccc(OC)cc2)cs1` gave IL1B secr inh -30, HT1080NT lethal -2%, DT40 TDP1 no CPT 16µM*, HT1080 IDH1KD tx -9% and DT40 TDP1 CPT 18µM*.
For Cc1ccc(NC(=O)c2ccc(CNS(=O)(=O)c3ccc4c(c3)C(C)(C)C(=O)N4C)cc2)cc1 the results were DT40 TDP1 no CPT -18% and DT40 TDP1 CPT 2%.
Screening CC(COc1ccccc1)NN (stereo not given) returned DT40 TDP1 no CPT -6% and DT40 TDP1 CPT -4%.
Screening O=C(Nc1nc(-c2cccc3ccccc23)cs1)c1cnccn1 returned IL1B secr inh 13, HT1080NT lethal 4%, DT40 TDP1 no CPT inconclusive, HT1080 IDH1KD tx -15% and DT40 TDP1 CPT -20%.
For CSc1ccc(OC2CCCCC2NS(=O)(=O)c2ccc(Cl)cc2)cc1 (stereo not given) the results were IL1B secr inh -11, HT1080NT lethal inconclusive, DT40 TDP1 no CPT inconclusive, HT1080 IDH1KD tx inconclusive and DT40 TDP1 CPT 26µM*.
`Cc1ccc(C(=O)CSc2nc(C)cc(=O)[nH]2)cc1` gave IL1B secr inh 27, HT1080NT lethal -13%, DT40 TDP1 no CPT -22%, HT1080 IDH1KD tx -8% and DT40 TDP1 CPT inconclusive.
Screening CCc1cccc(CC)c1N1C(=O)C2=C(SCCCS2)C1=O returned IL1B secr inh -4, HT1080NT lethal -4%, DT40 TDP1 no CPT inconclusive, HT1080 IDH1KD tx -21% and DT40 TDP1 CPT inconclusive.
For CCOC(=O)c1c(COc2ccccc2)oc2ccc(O)cc12 the results were IL1B secr inh 18, HT1080NT lethal -21%, DT40 TDP1 no CPT -15%, HT1080 IDH1KD tx -24% and DT40 TDP1 CPT 0%.
`O=C(CCC(=O)Nc1ccc(F)cc1)N/N=C/c1ccc(Br)cc1` gave IL1B secr inh -6, HT1080NT lethal -4%, DT40 TDP1 no CPT 24%, HT1080 IDH1KD tx -2% and DT40 TDP1 CPT -8%.
O=C1/C(=C/c2ccco2)SC(=S)N1CCC(=O)N1CCCCC1CCO (stereo not given) was read as IL1B secr inh -76*, HT1080NT lethal -7%, DT40 TDP1 no CPT 21µM*, HT1080 IDH1KD tx -2% and DT40 TDP1 CPT -78%.
Cc1ccc(-n2c(=S)[nH]c3sc4c(c3c2=O)CCc2ccccc2-4)cc1 was read as IL1B secr inh 36, HT1080NT lethal 17%, DT40 TDP1 no CPT -23%, HT1080 IDH1KD tx 21% and DT40 TDP1 CPT -38%.
`CCCCNC(=O)COC(=O)c1ccc(Cl)c(S(N)(=O)=O)c1` gave IL1B secr inh -6, HT1080NT lethal 4%, DT40 TDP1 no CPT -2%, HT1080 IDH1KD tx 11% and DT40 TDP1 CPT 4%.
CC(=O)C(Cc1ccccc1)NC(=O)CCl (stereo not given) was read as IL1B secr inh -9, HT1080NT lethal -11%, DT40 TDP1 no CPT -9%, HT1080 IDH1KD tx -1% and DT40 TDP1 CPT inconclusive.
`Cc1cccc(-n2c(=S)[nH]c3sc4c(c3c2=O)CCc2ccccc2-4)c1` gave IL1B secr inh 0, HT1080NT lethal 2%, DT40 TDP1 no CPT 6.5µM*, HT1080 IDH1KD tx 8% and DT40 TDP1 CPT 9.2µM*.
For CC1(C(=O)Nc2cnc3ccccc3c2)CCN1C(=O)CC(c1ccccc1)c1ccccc1 (stereo not given) the results were IL1B secr inh -6, HT1080NT lethal 3%, DT40 TDP1 no CPT 16µM*, HT1080 IDH1KD tx 1% and DT40 TDP1 CPT inconclusive.
`CCn1ccc(C(=O)Nc2c(C)nn(Cc3c(F)c(F)c(F)c(F)c3F)c2C)n1` gave IL1B secr inh 24, HT1080NT lethal -3%, DT40 TDP1 no CPT 16µM*, HT1080 IDH1KD tx -1% and DT40 TDP1 CPT inconclusive.
`CCN1C(=O)[C@H]2[C@@H](c3ccc(-c4ccc(Cl)c(Cl)c4)cc3)N3CCCC[C@@]3(C(=O)OC)[C@H]2C1=O` gave IL1B secr inh 15, HT1080NT lethal 0%, DT40 TDP1 no CPT 6.5µM*, HT1080 IDH1KD tx 29% and DT40 TDP1 CPT 10µM*.
CC1(C)Cc2c(c(N3CCOCC3)nc3sc(C(=O)Nc4ccccc4)c(N)c23)CO1 was read as IL1B secr inh 0, HT1080NT lethal 23%, DT40 TDP1 no CPT inconclusive, HT1080 IDH1KD tx 26% and DT40 TDP1 CPT inconclusive.
`O=C(c1ccncc1)N1CCC[C@@]2(CCN(Cc3cc(C(F)(F)F)cc(C(F)(F)F)c3)C2)C1` gave DT40 TDP1 no CPT inconclusive and DT40 TDP1 CPT -24%.
